Bioassay records as filed in PubChem.
Tau fibril ThT = blocks human tau fibril formation measured by thioflavin T | recombinant tau K18 P301L, heparin-induced fibrillization, ThT fluorescence | AID 1460 | Potency, µM (series often up to 57.4 µM), for inactives: top-dose activity, negative = inhibition, usual class: inhibitors | P10636 | hit rate 2.1% among 270,000; further: nearly all actives have a fitted effect of over 55% in size
Target sequence (P10636 561-689 P618L limits assumed): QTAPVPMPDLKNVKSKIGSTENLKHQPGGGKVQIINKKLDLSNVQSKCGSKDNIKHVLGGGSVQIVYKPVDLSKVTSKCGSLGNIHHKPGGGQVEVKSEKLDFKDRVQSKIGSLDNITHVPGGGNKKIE
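In this qHTS, human K18 P301L tau is incubated with compound and heparin for 6 hr at 37 C, and Thioflavin T fluorescence then reports fibril load.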
VP16 counter = counter-screen for ROR gamma inhibitors: Gal4-VP16 reporter | Drosophila S2 Gal4-VP16 UAS-luciferase, luminescence, 20 h | Potency, µM (series often up to 53.6 µM), for inactives: top-dose activity, negative = inhibition, hits mostly inhibitors | hit rate 3.5% among 310,000 | AID 2546;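 further: Gal4-VP16 expression switched on by copper sulfate through the metallothionein promoter; nearly all actives have a fitted effect of over 50% in size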
RORgamma inh = ROR gamma (mouse) transcription inhibition. Potency, µM (highest dose often 53.6 µM), inactives show at the highest dose activity change, negative = inhibition, actives largely listed as inhibitors. AID 2551. Drosophila S2 Gal4-RORgamma UAS-luciferase reporter, 20 h. hit rate 5.4% among 310,000; further: nearly all actives have a fitted effect of over 60% in size
Target sequence (P51450 whole entry, looked up, the tested form may be a part): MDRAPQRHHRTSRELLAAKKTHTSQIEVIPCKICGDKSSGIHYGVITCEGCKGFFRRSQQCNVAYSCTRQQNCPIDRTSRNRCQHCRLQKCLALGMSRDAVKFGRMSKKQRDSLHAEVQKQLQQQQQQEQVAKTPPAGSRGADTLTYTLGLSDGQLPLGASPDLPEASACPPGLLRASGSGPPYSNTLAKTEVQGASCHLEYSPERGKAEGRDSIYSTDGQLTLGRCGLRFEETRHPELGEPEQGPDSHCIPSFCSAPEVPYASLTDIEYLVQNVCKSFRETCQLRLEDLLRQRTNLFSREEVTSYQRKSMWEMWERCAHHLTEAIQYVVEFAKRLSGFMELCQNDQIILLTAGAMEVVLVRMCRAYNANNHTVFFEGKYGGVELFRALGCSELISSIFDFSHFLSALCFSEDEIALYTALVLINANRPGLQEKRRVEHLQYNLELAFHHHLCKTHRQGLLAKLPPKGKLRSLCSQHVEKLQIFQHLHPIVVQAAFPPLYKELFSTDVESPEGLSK
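Using a luciferase readout, inhibitors were identified by reduced reporter activity in Drosophila cells coexpressing a copper-inducible Gal4–ROR gamma fusion and UAS-driven Photinus luciferase, incubated 20 hr after 700 uM copper sulfate.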
Tau FP inhib = blocks human tau fibril formation measured by polarization. AID 1468. hit rate 0.39% among 280,000. Potency, µM (titrated, usually from 57.7 µM), for the others: at the top dose activity, negative = inhibition, hits mostly inhibitors. P10636. K18 P301L tau heparin fibrillization, Alexa594 FP, 6 h; further: nearly all actives have a fitted effect of over 55% in size
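Recombinant K18 P301L […], labeled with Alexa 594 at 0.24 uM over 15 uM unlabeled; heparin inducer 20 uM final; 37 C, 6 hr; FP endpoint.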
Tau fluor cs = counter-screen for tau fibril formation inhibitors | Potency, µM (series often up to 57.7 µM), for the others: top-dose activity change, negative = decrease | tau K18 P301L (four-repeat tau fragment) Alexa594 fluorescence, heparin fibrillization | AID 1463 | hit rate 0.93% among 280,000; further: nearly all actives have a fitted effect of over 55% in size
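Human K18 P301L tau (15 uM unlabeled plus 0.24 uM Alexa 594-labeled, final) in 100 mM sodium acetate pH 7 was mixed with compound and 20 uM heparin and incubated 6 hr at 37 C.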
* = called active by the depositor; ? = inconclusive; nt = no result given; [ ] = another dose, or the depositor's remark. A selection: hits, their analogues and other compounds. The true share with any hit is near 7.3%. The call rests on the fitted dose curve; in most records, active means well fitted curve in the direction sought with a large enough effect; inconclusive means small, poorly fitted or top-dose-only effect, or another doubt; inactive means no such curve, though single readings can be large; an effect the other way counts as inactive or inconclusive. On the % scale 0 is the no-effect control and ±100 the full control effect; potency means the concentration at half of the fitted maximal effect.

SMILES	Tau fibril ThT	VP16 counter	RORgamma inh	Tau FP inhib	Tau fluor cs
CCc1nnc(SC(CC)C(=O)NCCOC)c2cc3occc3n12 (configuration not stated)	?	nt	nt	-1.6%	-10.6%
CCC[C@@H]1C[C@@]1(CCC)C(NC(=O)c1cccs1)c1ccc(Cl)cc1 (some centres not stated)	-8.4%	-18.7%	1.3%	-3.6%	-9.5%
COc1ccccc1CCNC(=O)C(=O)NCC1OCCN1S(=O)(=O)c1ccc(Br)cc1 (configuration not stated)	-13.7%	35.5µM*	?	-4.2%	-24.2%
Cc1cc(-n2c(C)cc(C(=O)CSc3nc(N)cc(=O)[nH]3)c2C)no1	-15.6%	22.4µM*	?	-2.0%	-15.2%
CN(C)c1ncnc2ccc(-c3ccccc3C(F)(F)F)cc12	nt	-9.3%	-7.1%	nt	nt
C/C(=N\Nc1nc2ccccc2[nH]1)c1ccccn1	nt	-70.1%	2.51µM*	nt	nt
Cc1[nH]c2ccccc2c1/C=N/NC(=O)c1cccc(S(=O)(=O)Nc2cccc(C(F)(F)F)c2)c1	?	-5.8%	-15.8%	?	8.91µM*[quencher]
CCOC(=O)C1(Cc2ccccc2C)CCCN(C(=O)c2ccc(OC)o2)C1 (configuration not stated)	nt	-18.1%	-34.9%	nt	nt
CC(=O)Nc1ccc(S(=O)(=O)Nc2nc3ccccc3nc2Nc2ccc(O)c(C(=O)O)c2)cc1	nt	3.9%	-3.8%	nt	nt
CCC1(C)Cc2ccccc2-c2nc(NN)[nH]c(=O)c21 (configuration not stated)	nt	?	15.8µM*	nt	nt
COc1ccc(-c2c(C#N)c(SCC(=O)Nc3cccc(Cl)c3)nc(C)c2C(=O)Nc2ccccc2)cc1OC	?	nt	nt	?	-16.4%
Cc1ccc(NC(=O)Cn2cnc3sc(C)c(S(=O)(=O)N4CCN(c5ncccn5)CC4)c3c2=O)cc1F	8.9%	nt	nt	-15.5%	-27.3%
CC1C/C(=N/NC(=O)c2ccc(CSc3nc4ccccc4[nH]3)cc2)CC(C)(C)C1 (configuration not stated)	-9.7%	-5.8%	16.7%	-2.5%	3.8%
Cn1c(-c2c(N)n(C3CCCC3)c3nc4ccccc4nc23)nc2ccccc21	?	5.62µM*	3.55µM*	-3.4%	?
CC(=O)c1cccc(NC(=O)CCCN2C(=O)COc3ccc(C)cc32)c1	?	nt	nt	-3.1%	-19.1%
Cc1ccc(NC(=O)N2CC=C(c3c[nH]c4ccccc34)CC2)cc1Cl	6.31µM*	nt	nt	-10.2%	14.1µM*[quencher]
CC(=O)c1cccc(NC(=O)c2cc(-c3ccco3)on2)c1	nt	-0.8%	-25.2%	nt	nt
C[C@H](CO)NC(=O)[C@H]1C[C@@H]1[C@H](NP(=O)(c1ccccc1)c1ccccc1)c1ccccc1	-2.8%	10.6%	2.1%	-3.3%	-5.8%
C=CCC(Nc1ccco1)c1ccccc1 (configuration not stated)	?	17.8µM*	4.0%	1.0%	-17.3%
CN1/C(=C\C=Nc2ccc3ccccc3c2)C(C)(C)c2ccccc21	?	4.47µM*	3.16µM*	-1.0%	-24.4%
CCOCCCn1c(=N)c(C(N)=S)cc2c(=O)n3cccc(C)c3nc21	-14.5%	14.1µM*	-105.4%	-7.5%	2.1%
COc1cc(NC(=O)CSc2ccc(-c3sc(C)nc3C)nn2)cc(OC)c1	?	nt	nt	-3.8%	-24.2%
CN(C)c1ccc(-c2nc3ccccc3n2C)cc1	?	?	3.98µM*	-3.9%	-21.1%
CN1C(=O)/C(=C\C(=O)c2cccs2)c2ccccc21	?	12.6µM*	5.62µM*	1.4%	-3.1%
COc1ccc2c(-c3ccccc3)cc(SCC(=O)NC3CCS(=O)(=O)C3)nc2c1 (configuration not stated)	-10.1%	-5.8%	11.2µM*	11.6%	-24.8%
SMILES	Tau fibril ThT	VP16 counter	RORgamma inh	Tau FP inhib	Tau fluor cs
COC(=O)C1=C(C)NC(=O)/C1=C\c1cc(C)n(-c2cccc(C)c2)c1C	25.1µM*	4.2%	-6.7%	3.2%	?
Cc1cccc2nc(COc3ccc(-c4ccccc4)cc3)cn12	?	3.0%	12.6µM*	-6.3%	-28.6%
COc1ccc(/C=C\C(=O)c2c(O)ccc3c(C)cc(=O)oc23)cc1OC	?	?	12.6µM*	-4.9%	-18.4%
CN(C)/C=C/c1onc(-c2ccccc2Cl)c1C#N	-12.7%	-0.8%	?	4.5%	-18.0%
CCC(C)Sc1c(C(C)C)cnc2c1c(=O)n(C)c(=O)n2C (configuration not stated)	-12.4%	nt	nt	-7.9%	-19.3%
COc1ccc(CCNC(=O)CSc2ccccn2)cc1OC	-15.5%	-1.6%[10 µM]	0.3%	1.0%	-8.6%
NC(=O)CC(NC(=S)NCc1ccccc1)C(=O)O (configuration not stated)	3.8%	?	?	10.7%	4.2%
CC(C)n1nc(C(=O)Nc2nc3ccccc3[nH]2)c2ccccc2c1=O	-13.1%	?	1.78µM*	8.9%	1.2%
CCCCCn1c(=O)[nH]c2cc(C(=O)NCCCN3CCCCC3CC)ccc2c1=O (configuration not stated)	nt	-13.8%	-8.4%	nt	nt
Cc1ccc(C(C)C)cc1NC(=O)Nc1ccc([N+](=O)[O-])cc1	?	12.6µM*	35.5µM*	31.6µM*	7.94µM*[quencher]
CC(C)=CCC1=C(O)c2ccccc2C(=O)C1=O	28.2µM*	?	?	?	?
c1c2c(cc3sc(N4CCOCC4)nc13)OCO2	?	?	?	-0.2%	-15.6%
CCOc1ccc(Br)cc1CNCCSc1nnnn1-c1ccccc1	-5.5%	nt	nt	1.4%	-5.6%
O=C(NCC1CCN(Cc2cccc(F)c2)CC1)c1cc2ccc3cccnc3c2[nH]1	2.2%	nt	nt	-6.9%	-5.2%
COc1ccccc1/C=C/C(=O)Nc1ccc(N2CCOCC2)cc1	2.51µM*	-9.9%	2.9%	6.0%	?
COc1cccc([C@@H]2Oc3ccc(Br)cc3C(=O)[C@H]2OC(=O)Nc2ccc(C)c(Br)c2)c1	?	-2.6%	9.7%	2.4%	-10.1%
COc1ccc(OC)c(N/C=C/C(=O)c2ccccc2)c1	nt	5.01µM*	4.47µM*	nt	nt
CC(=O)Nc1nnc(-c2c(-c3c(Cl)cccc3Cl)noc2C)o1	-22.2%	?	10µM*	-2.0%	-20.3%
CC(=O)Nc1ccc(/C=N/Nc2nc3ccccc3[nH]2)cc1	?	-5.1%	?	11.6%	1.2%
CNC(=S)NNC(=O)Cc1ccccc1	-22.3%	8.7%	-22.0%	2.2%	-7.8%
Cn1sc(NC(=O)c2ccc(Cl)cc2)nc1=O	15.4%	-8.8%	-13.4%	1.3%	1.8%
Cc1ccc(C(Nc2ccccn2)c2ccc3cccnc3c2O)cc1 (configuration not stated)	?	nt	nt	9.0%	-24.4%
O=C(NCC(c1ccc2c(c1)OCO2)N1CCN(c2ccccc2F)CC1)c1ccccc1F (configuration not stated)	-12.4%	nt	nt	-0.8%	-17.0%
COc1ccc(N2C(=O)c3ccccc3C2=O)cc1	-5.3%	5.0%	14.4%	2.4%	5.4%
